Assay results: the supplement of paper PMC3334620
In all, about 33,000 sequences were measured (“E-score (-0.5 to 0.5)”: median about -0.0014, highest 2% from about 0.25 on). This is one part of a sample in which the highest values are shown more often than they occur.

The sequences below were run against T1, Cad1 (UniProt P24813) (assay: PBM E-score (8-mer binding enrichment) (E-score (-0.5 to 0.5)); higher = stronger / more preferred TF binding). Conditions: protein concentration: 100 nM; construct: GST-full length.
T1 sequence: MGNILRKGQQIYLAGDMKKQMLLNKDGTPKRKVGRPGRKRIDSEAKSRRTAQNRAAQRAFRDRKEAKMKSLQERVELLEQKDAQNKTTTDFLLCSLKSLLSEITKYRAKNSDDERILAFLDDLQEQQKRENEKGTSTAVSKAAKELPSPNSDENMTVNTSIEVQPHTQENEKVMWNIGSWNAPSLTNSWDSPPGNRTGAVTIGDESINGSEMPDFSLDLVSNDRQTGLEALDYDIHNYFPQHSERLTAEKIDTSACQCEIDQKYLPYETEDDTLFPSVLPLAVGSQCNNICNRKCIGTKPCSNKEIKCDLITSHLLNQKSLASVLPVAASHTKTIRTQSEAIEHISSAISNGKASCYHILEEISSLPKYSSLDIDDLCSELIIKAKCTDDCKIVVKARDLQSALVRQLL
Outline: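 For each ungapped eight-base word taken together with its reverse complement, the Universal PBM Analysis Suite assigned an E-score. Binding data came from GST-tagged yeast transcription factors, applied at about 100-200 nM, on universal all-10-mer Agilent arrays made double-stranded by primer extension. Fluorescent anti-GST marked bound protein, and scans were normalised with masliner.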

Sequence | PBM E-score
CAACTTAA | 0.0842
GTGCGCTA | 0.0718
GATTAAGA | 0.18
ATAACTAA | 0.146
AGCGCGCT | 0.152
ACGGAAAC | -0.0435
GTATTCAA | 0.14
AGCAGCGG | -0.0904
CAAGCTTG | -0.294
ACGATTGC | 0.213
CACCGATG | -0.179
GTCCGGAC | 0.319
CAAAAGCG | 0.0683
GTGCATCA | 0.128
GATAAGCA | 0.154
ATCGCGAC | 0.195
CGCTACTC | 0.0265
ATCAATTG | 0.186
CCTAATTC | -0.115
ACCAATAG | -0.201
CAAATTAA | 0.207
AGCTAGTG | -0.0897
CAACGCGG | 0.0152
AATCTGGC | -0.102

Sequence | PBM E-score
GGTTACTA | 0.0723
CATTGTAC | 0.0995
GCACGTGA | 0.0273
AGGAAGTC | -0.225
ATTTCCGC | 0.123
ATTAACTA | -0.00319
ATTGAATC | -0.0423
ATAAACAA | 0.261
CGACCCGC | 0.0365
TCATTAAA | 0.265
TCTGAGCA | 0.0835
GAACACTA | 0.0513
CTCGGCAG | 0.136
AGCGCAAA | 0.189
GCTAATAC | 0.152
AAATTATC | 0.246
CGCGGATA | 0.258
CATATTGC | -0.116
CTTCACGA | -0.199
AATTTAAC | 0.124
AGCGAAAT | -0.184
AGCGCGTA | 0.284
ACTGATTG | 0.0651
GCCCCAGA | -0.158

Sequence | PBM E-score
GAATATTA | 0.227
AATAAATC | -0.0137
ACAACCAT | 0.281
AGTCCAGC | -0.112
ACTAATCC | 0.242
AAACGAAC | 0.0751
AAACGAAT | 0.017
AATTTTAA | 0.249
ACTATTAC | 0.149
AGGCCAAT | -0.0024
ATAACAAT | 0.0624
AAGCGCCT | -0.165
AATTACTA | 0.32
CTTCCTAA | 0.0434
AATTGTAC | 0.252
AGCCAACT | -0.117
CTTACATC | -0.00465
ACTCGTAT | 0.0214
CGCCGGCC | -0.124
AGTGTGAC | -0.0643
CTCGCTGA | 0.0202
ACTATAGG | -0.161
AATATAGT | 0.281
CTTGAATA | 0.118

Sequence | PBM E-score
ATTGAGTC | 0.0114
GCTTTGCC | -0.183
CGCTGACA | 0.297
AACTAATA | 0.351
ACCAAAAC | -0.0311
TATATGGA | -0.0332
GGTAGTAC | -0.0112
ATTAATCA | 0.436
ATTCGTAA | 0.26
AATAAGAG | 0.0662
ATTAGGGC | -0.0576
CGTGATGA | 0.0624
CGTGATTC | -0.021
TGTATAAA | 0.028
CCCGCCGG | -0.00326
AATATTTC | 0.264
AATGGTGC | -0.131
AGCGCGAA | 0.21
CGTTCTGA | -0.16
GTAATCCA | 0.277
AAACACCA | -0.00879
TGAACTAA | -0.063
AATATCCG | 0.265
